Calls of active or inactive are those of the source.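 Rule for the calls, unless noted: active = inhibition at or above 50% at 10 µM; inactive = inhibition below 50%.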
What was measured:
[1] = inhibitors of TNFa-induced NFkB p65 translocation, primary screen, imaging, HUVEC, MLSMR starter and 10KST1 sets (AID 438;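 active = inhibition above 20% together with a positive visual image hit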;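 note: compound added about 3h40 before a 20 min TNFalpha stimulation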;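 for inhibition: signal is the nuclear over cytoplasmic p65 intensity ratio per well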); settings: HUVEC TNFa-induced p65 nuclear translocation; cell count: measured here: nuclei count (cytotoxicity indicator), at 2.08 µM; inhibition: at 2 µM, stronger effect = higher value, 0% TNFa-plus-vehicle, 100% no-TNFa wells
[2] = inhibitors of mutant huntingtin aggregation, primary screen, imaging, exon1htt(103Q)mCFP cells, high-content imaging (AID 483;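 active = visual image review flags a hit and inhibition of aggregation exceeds 20%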;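 note: compound exposure lasted 3 days before fixation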;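 for nuclei count: percent of the per-plate median nuclei count of sample wells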); settings: exon1htt(103Q)mCFP cell line, aggregate imaging, at 2 µM; inhibition of aggregation: stronger effect = higher value; nuclei count: measured here: cell count, toxicity
[3] = inhibitors of E-selectin induction by TNFa, primary screen, imaging, HUVEC, immunofluorescence, MLSMR starter and 10KST1 sets (AID 487;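 active = visually confirmed hit in the image check and inhibition above 20%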;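 for inhibition: signal is fraction of cell area covered by stained E-selectin grains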;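 for nuclei count: 100% = median nuclei count of all wells on the same plate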); settings: HUVEC TNFalpha-induced E-selectin immunofluorescence imaging, at 2 µM; inhibition: stronger effect = higher value; nuclei count: measured here: cell number, toxicity
[4] = molecular target: Voltage-gated potassium channel subunit beta-2 (Rattus norvegicus) (UniProt P62483); assay: KvBeta enzyme negative modulators, primary screen, biochemical, NADPH fluorescence (AID 622;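 active = fluorescence slope higher than the sample average by over 3 SD, cut at about -0.22 in these data, passing the limit was not always enough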;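 note: slope of raw intensity against log time taken from 70 to 1610 s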); settings: recombinant KvBeta, 4-cyanobenzaldehyde reduction, at 10 µM, stronger effect = higher value
Voltage-gated potassium channel subunit beta-2 (Rattus norvegicus), sequence (P62483 whole entry, looked up): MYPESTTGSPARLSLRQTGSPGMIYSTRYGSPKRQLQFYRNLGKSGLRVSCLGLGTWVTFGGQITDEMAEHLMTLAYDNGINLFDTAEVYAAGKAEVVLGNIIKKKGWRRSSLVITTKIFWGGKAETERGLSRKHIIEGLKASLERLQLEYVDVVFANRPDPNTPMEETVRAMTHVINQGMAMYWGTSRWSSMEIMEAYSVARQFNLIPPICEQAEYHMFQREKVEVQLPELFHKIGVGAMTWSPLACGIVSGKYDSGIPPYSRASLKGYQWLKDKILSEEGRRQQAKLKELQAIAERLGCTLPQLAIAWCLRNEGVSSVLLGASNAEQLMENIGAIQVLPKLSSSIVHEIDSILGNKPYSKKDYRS

[5] = molecular target: Voltage-gated potassium channel subunit beta-2 (Rattus norvegicus) (UniProt P62483); assay: KvBeta positive modulators, primary screen, biochemical, NADPH fluorescence (AID 623;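 active = NADPH fluorescence slope more negative than the mean of all samples by about 3 SD, 99.7% confidence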;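 note: fluorescence intensity change per second fitted from 20 to 320 s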); settings: Recombinant KvBeta, NADPH fluorescence decrease slope, 10 min; at 10 µM; stronger effect = lower value
[6] = molecular target: Alpha-2C adrenergic receptor (Homo sapiens) (UniProt P18825); assay: modulators of alpha2C/GIRK thallium flux, primary screen, cell-based, HEK293 alpha2C/GIRK1/2 (AID 624;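 active = fluorescence slope after compound addition differing from the mean of all screened samples at 99.7% confidence, in either direction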;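 note: slope of fluorescence ratio to pre-addition baseline per second over 15 to 24 s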); settings: thallium flux BTC fluorescence, at 10 µM, actives lie on both sides
Alpha-2C adrenergic receptor (Homo sapiens), sequence (P18825 whole entry, looked up): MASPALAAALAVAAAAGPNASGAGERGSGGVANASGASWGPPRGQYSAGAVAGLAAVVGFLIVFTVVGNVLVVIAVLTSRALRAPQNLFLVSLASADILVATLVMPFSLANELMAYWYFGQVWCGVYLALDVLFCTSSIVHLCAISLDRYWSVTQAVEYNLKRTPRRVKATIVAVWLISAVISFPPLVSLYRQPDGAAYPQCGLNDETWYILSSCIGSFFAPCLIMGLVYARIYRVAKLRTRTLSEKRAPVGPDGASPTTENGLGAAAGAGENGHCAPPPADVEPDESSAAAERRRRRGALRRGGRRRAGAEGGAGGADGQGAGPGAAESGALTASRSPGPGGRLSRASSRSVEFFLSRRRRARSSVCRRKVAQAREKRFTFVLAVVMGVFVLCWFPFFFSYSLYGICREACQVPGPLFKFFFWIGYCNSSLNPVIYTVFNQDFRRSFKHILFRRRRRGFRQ

[7] = inhibitors of Sendai virus-induced IRF3 signaling, primary screen, TLR/RLR signaling modifier project, cell-based, Sendai virus stimulus, luciferase, 10K MLSCN set (AID 602276); settings: HEK293 RL24 IRF3 luciferase reporter, at 10 µM, stronger effect = higher value;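 note: firefly luciferase from ISG56 promoter only with Renilla not read in this screen; 0% = Sendai virus plus DMSO and 100% = medium plus DMSO without virus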
[8] = inhibitors of poly I:C-induced TLR3 signaling, primary screen, cell-based, poly I:C stimulus, luciferase, 10K MLSCN set (AID 602277;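 active = inhibition of the reporter signal at or above 50%; inactive = inhibition below 50%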); settings: HEK293-TLR3 RL24 IRF3 luciferase reporter, at 10 µM, stronger effect = higher value

| Compound | cell count [1] | inhibition [1] | inhibition of aggregation [2] | nuclei count [2] [%] | inhibition [3] | nuclei count [3] [%] | fluorescence slope [4] | NADPH fluorescence slope [5] | slope [6] | inhibition [7] | inhibition [8] |
| --- | --- | --- | --- | --- | --- | --- | --- | --- | --- | --- | --- |
| CCN(Cc1nc2ccccc2c(=O)[nH]1)Cc1cc(=O)oc2cc(C)c(C)cc12 | 288 | 6.6% (inactive) | 0.4% (inactive) | 107 | -33.2% (inactive) | 126 | -0.435 (inactive) | -4.6e-05 (inactive) | 0.00456 (inactive) | 5.41% (inactive) | 8.19% (inactive) |
| CCOC(=O)c1c(C)oc2c1c(C(c1ccncc1)N1CCOCC1)c(O)c1ccccc12 (stereo not drawn) | 827 | -7.9% (inactive) | -6.4% (inactive) | 101 | -21.1% (inactive) | 107 | -0.594 (inactive) | 2.5e-05 (inactive) | 0.00459 (inactive) | -6.32% (inactive) | -31.2% (inactive) |
| CCOc1ccc(-c2nnn(CCC(=O)O)n2)cc1OC | 429 | 6.5% (inactive) | 15.2% (inactive) | 64.5 | -108% (inactive) | 118 | -0.612 (inactive) | 1.3e-05 (inactive) | 0.00471 (inactive) | 18.1% (inactive) | 9.91% (inactive) |
| CC1CCN(C(=O)CSc2nnc(-c3ccc(S(=O)(=O)N4CCOCC4)cc3)n2C)CC1 | 446 | 3.5% (inactive) | -5.5% (inactive) | 97.2 | -169% (inactive) | 114 | -0.612 (inactive) | -4.4e-05 (inactive) | 0.00393 (inactive) | 3.11% (inactive) | 0.175% (inactive) |
| CCN1C(=O)c2ccccc2S(=O)(=O)c2ccc(C(=O)NCc3cccnc3)cc21 | 804 | -6.4% (inactive) | -35.7% (inactive) | 107 | -50.1% (inactive) | 129 | -0.569 (inactive) | -4.8e-05 (inactive) | 0.00634 (inactive) | -13.6% (inactive) | 1.79% (inactive) |
| CC1(C)OC(=O)C(=CNC(CCC(N)=O)C(=O)O)C(=O)O1 (stereo not drawn) | 679 | 3.6% (inactive) | 0.3% (inactive) | 117 | -16.8% (inactive) | 108 | -0.611 (inactive) | -9.2e-07 (inactive) | 0.00611 (inactive) | -19% (inactive) | -5.5% (inactive) |
| C=C(Cl)COc1ccc2c(C)cc(=O)oc2c1 | 319 | -6.8% (inactive) | -0.8% (inactive) | 71.6 | -31.6% (inactive) | 101 | -0.587 (inactive) | 3.6e-07 (inactive) | 0.00646 (inactive) | -24.5% (inactive) | -67.7% (inactive) |
| COc1c(Br)cc2c(C)c(C(=O)O)oc2c1Br | 472 | 3.5% (inactive) | -9.2% (inactive) | 95.6 | -26.9% (inactive) | 112 | -0.443 (inactive) | -0.000118 (inactive) | 0.00602 (inactive) | 9.89% (inactive) | 18.8% (inactive) |
| O=C(CC1Oc2ccc(Cl)cc2NC1=O)NC1CCCCCC1 (stereo not drawn) | 615 | -4.3% (inactive) | 19.5% (inactive) | 51.7 | 0.7% (inactive) | 100 | -0.544 (inactive) | -3.7e-05 (inactive) | 0.00511 (inactive) | 8.85% (inactive) | 6.03% (inactive) |
| O=S(=O)(c1cccs1)N1CCN(Cc2nc3ccccc3s2)CC1 | 283 | 3.3% (inactive) | -5.8% (inactive) | 99.8 | 1% (inactive) | 90.9 | -0.556 (inactive) | 3e-05 (inactive) | 0.00461 (inactive) | -3.64% (inactive) | -4.76% (inactive) |
| O=C(c1cccnc1)N1CCc2ccccc21 | 414 | 3% (inactive) | 1.6% (inactive) | 108 | 24.6% (inactive) | 95.4 | -0.468 (inactive) | 1.9e-05 (inactive) | 0.00635 (inactive) | 10% (inactive) | 43.9% (inactive) |
| COCc1nnc(NC(=O)c2ccc(S(=O)(=O)N(C)c3ccccc3)cc2)o1 | 716 | 2.4% (inactive) | -2% (inactive) | 116 | -21% (inactive) | 107 | -0.575 (inactive) | 1.3e-05 (inactive) | 0.00656 (inactive) | 13.8% (inactive) | 7.35% (inactive) |
| CCOC(=O)c1ccc(N2C(=O)CC(N3CCN(C/C=C/c4ccccc4)CC3)C2=O)cc1 (stereo not drawn) | 375 | -4.9% (inactive) | -10.3% (inactive) | 103 | -52.6% (inactive) | 125 | -0.39 (inactive) | 1.2e-05 (inactive) | 0.008 (inactive) | 9.04% (inactive) | 16.7% (inactive) |
| O=C(c1ccco1)N1CCN(c2ccc(Cl)cc2)CC1 | 173 | -5.1% (inactive) | -6.3% (inactive) | 82.3 | 12.5% (inactive) | 93 | -0.467 (inactive) | 7.7e-05 (inactive) | 0.00616 (inactive) | -73.4% (inactive) | -172% (inactive) |
| Cc1ccc(Cn2c(SCCN3CCCCC3)nc3c2c(=O)[nH]c(=O)n3C)cc1 | 575 | -6.4% (inactive) | 5.6% (inactive) | 71.5 | 29.9% (inactive) | 100 | -0.577 (inactive) | -2.5e-05 (inactive) | 0.00647 (inactive) | 3.78% (inactive) | 32.9% (inactive) |
| CC(C(N)=O)N1C(=O)C2C3C=CC(C3)C2C1=O (stereo not drawn) | 217 | 1.8% (inactive) | -14% (inactive) | 105 | -33.8% (inactive) | 121 | -0.443 (inactive) | -2.4e-05 (inactive) | 0.00534 (inactive) | 10.1% (inactive) | 11.3% (inactive) |
| O=C(c1ccco1)N1CCN(CCCCN2C(=O)c3ccccc3C2=O)CC1 | 265 | 26.7% (inactive) | 16% (inactive) | 89.1 | 5.7% (inactive) | 95.4 | -0.593 (inactive) | 4.7e-06 (inactive) | 0.00572 (inactive) | 15.1% (inactive) | 36.3% (inactive) |
| Cc1cc(C(=O)Nc2cccnc2)no1 | 543 | -10.1% (inactive) | -9.5% (inactive) | 116 | -133% (inactive) | 112 | -0.35 (inactive) | -5.2e-05 (inactive) | 0.0058 (inactive) | -17% (inactive) | -20.9% (inactive) |
| COc1cc(S(=O)(=O)N2CCC(N3CCCCC3)CC2)ccc1-n1cnnn1 | 351 | 6.9% (inactive) | 14.1% (inactive) | 89.1 | -20.4% (inactive) | 102 | -0.593 (inactive) | -7.9e-06 (inactive) | 0.00492 (inactive) | -9.28% (inactive) | 3.24% (inactive) |
| CC1(C)CC(=O)C(C(=O)CCCCC(=O)C2C(=O)CC(C)(C)CC2=O)C(=O)C1 | 269 | 3.6% (inactive) | 18% (inactive) | 100 | 19% (inactive) | 80 | -0.415 (inactive) | 1.6e-05 (inactive) | 0.00351 (inactive) | -6.03% (inactive) | -20.4% (inactive) |
| CC(=O)OC1CSc2nc3ccccc3n2C1 (stereo not drawn) | 393 | -9.6% (inactive) | 6.2% (inactive) | 99.9 | 25.1% (inactive) | 118 | -0.302 (inactive) | -5.5e-05 (inactive) | 0.00459 (inactive) | 7.55% (inactive) | 13% (inactive) |
| CCOc1cc(-c2nc(-c3ccc(C)nc3OCC)no2)cc(OCC)c1OCC | 612 | 0% (inactive) | 32.3% (inactive) | 79.5 | -56.3% (inactive) | 117 | -0.601 (inactive) | -1.4e-05 (inactive) | 0.00309 (inactive) | -10.9% (inactive) | -40.1% (inactive) |
| Cc1ccc2cc3cc(C(=O)NCCN4CCOCC4)oc3nc2c1 | 760 | -5% (inactive) | 3.7% (inactive) | 105 | -36.3% (inactive) | 111 | -0.0588 (inactive) | -2.5e-05 (inactive) | 0.00283 (inactive) | 7.18% (inactive) | 8.18% (inactive) |
| CCOc1ccccc1C1C(C(=O)Nc2ccc(OC)cc2)=C(C)Nc2nc(CCCO)nn21 (stereo not drawn) | 659 | -0.3% (inactive) | -30.8% (inactive) | 116 | -35.4% (inactive) | 118 | -0.443 (inactive) | -2.8e-05 (inactive) | 0.00548 (inactive) | -0.537% (inactive) | 17.2% (inactive) |
| COc1ccc(Nc2ncc3c(n2)CC(c2ccc(OC)cc2)CC3=O)cc1 (stereo not drawn) | 649 | 6.3% (inactive) | -7.5% (inactive) | 101 | -5.5% (inactive) | 97 | -0.298 (inactive) | -3.8e-05 (inactive) | 0.0047 (inactive) | 5.21% (inactive) | -19.5% (inactive) |
| CCOC(=O)C1CCCN(c2c(NCc3ccco3)c(=O)c2=O)C1 (stereo not drawn) | 614 | -7.3% (inactive) | -5.7% (inactive) | 99.7 | -52.6% (inactive) | 128 | -0.531 (inactive) | -1.5e-05 (inactive) | 0.00732 (inactive) | -5.89% (inactive) | 16.5% (inactive) |
| CCOC(=O)C1CCN(C(=O)C2(NC(=O)Nc3ccccc3Cl)CCCCC2)CC1 | 568 | -4.9% (inactive) | -41.9% (inactive) | 107 | -54.8% (inactive) | 105 | -0.626 (inactive) | 5.4e-06 (inactive) | 0.0059 (inactive) | 15% (inactive) | 20.6% (inactive) |
| O=C(O)c1ccccc1S(=O)(=O)NCC(O)COc1ccc(Br)cc1 (stereo not drawn) | 435 | 3.5% (inactive) | -17% (inactive) | 106 | 31.4% (inactive) | 81.4 | -0.39 (inactive) | 2.1e-05 (inactive) | 0.00443 (inactive) | 10.6% (inactive) | 14.4% (inactive) |

Reference: PubChem BioAssay
